Screening data: PubChem, Broad Institute
Only some compounds are listed: those with a hit (about 1.2% of all), similar ones and a draw of the others.
RAD54 inh: RAD54 (human) branch migration inhibition. RAD54 Holliday junction branch migration, FAM/BHQ fluorescence. Q92698. inhibition, % at 10.4 µM. 0.14% of 360,000 active. AID 602329;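 active = mean normalized replicate activity at least 40 and at least half of replicates scoring 40 or more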;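 also: 0% = median of neutral control wells and 100% = median of positive control wells; inhibitors cause a drop in the FAM fluorescence signal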
Target sequence (Q92698 whole entry, looked up): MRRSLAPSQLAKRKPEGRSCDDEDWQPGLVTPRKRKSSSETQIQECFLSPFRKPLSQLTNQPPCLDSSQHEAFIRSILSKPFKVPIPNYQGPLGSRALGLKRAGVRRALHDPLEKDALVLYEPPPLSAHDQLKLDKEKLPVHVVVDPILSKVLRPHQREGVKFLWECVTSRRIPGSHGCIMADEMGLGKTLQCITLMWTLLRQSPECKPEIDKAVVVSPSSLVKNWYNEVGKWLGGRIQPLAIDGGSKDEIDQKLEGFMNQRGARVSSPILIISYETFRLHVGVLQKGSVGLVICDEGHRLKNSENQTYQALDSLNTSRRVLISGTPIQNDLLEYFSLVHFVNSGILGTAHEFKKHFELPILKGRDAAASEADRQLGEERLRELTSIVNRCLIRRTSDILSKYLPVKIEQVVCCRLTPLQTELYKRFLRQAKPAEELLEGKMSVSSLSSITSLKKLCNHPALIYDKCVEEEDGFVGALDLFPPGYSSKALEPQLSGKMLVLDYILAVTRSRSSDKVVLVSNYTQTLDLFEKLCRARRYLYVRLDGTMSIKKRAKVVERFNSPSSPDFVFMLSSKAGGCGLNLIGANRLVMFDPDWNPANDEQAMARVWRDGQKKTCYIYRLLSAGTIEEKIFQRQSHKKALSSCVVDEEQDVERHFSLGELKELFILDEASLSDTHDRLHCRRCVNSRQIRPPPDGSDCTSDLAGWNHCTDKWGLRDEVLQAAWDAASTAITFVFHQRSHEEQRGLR
RAD52 inh: blocks human RAD52 DNA annealing; P43351; recombinant RAD52 DNA annealing, FRET fluorescence; inhibition, % at 18.7 µM; 0.46% of 360,000 active; AID 651710;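 active = every replicate showing at least 50% inhibition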
AF4-AF9 inh: inhibitors of human MLL-AF4/AF9 interaction. AlphaScreen, biotin-AF4 peptide binding to FLAG-AF9. 0.47% of 350,000 active. inhibition, % at 10 µM;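 active = every replicate reaching a set inhibition limit, whatever the replicate mean, cut at about 25% in these data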;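 also: 0% = plate neutral control median and 100% = total signal loss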
N-glyco inh: blocks N-linked glycosylation in D54 reporter cells; D54 ERlucT glycosylation luciferase reporter, 24 h; percent of 100 nM tunicamycin response; reporter increase, % at 12.5 µM; 0.23% of 360,000 active; AID 588692;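 active = mean luciferase reporter signal, scaled so untreated is 0 and the glycosylation-blocking control 100, at or above a set limit in every replicate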;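 also: luciferase carries N-glycosylation sites so blocking glycosylation raises the light; 0% = median of neutral control wells and 100% = median of 100 nM tunicamycin wells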
CASP6 VEID inh: inhibitors of human caspase-6; purified caspase-6, Z-VEID-R110 cleavage fluorescence; inhibition, % at 12.5 µM; 0.53% of 350,000 active; AID 686996;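 active = mean inhibition across replicates at least about 35%, with every replicate also reaching that limit, limit read from the data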;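 also: 0% = median of neutral control wells and 100% = no fluorescence left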
An asterisk follows results filed as active; ? = inconclusive; nt = no result shown.

SMILES	RAD54 inh	RAD52 inh	AF4-AF9 inh	N-glyco inh	CASP6 VEID inh
COc1ccc(S(=O)(=O)NCC(c2cccs2)N2CCc3ccccc3C2)cc1 (centres undefined)	-3	-16	-1	-4	-1
O=C1CC(N2CCN(c3ccccc3)CC2)C(=O)N1c1cccc(Cl)c1 (centres undefined)	8	-9	2	0	1
CCCCCCCCCc1conc1C(=O)/C=C/c1ccco1	nt	-23	-2	nt	67*
CCNC(=O)C[C@H]1CC[C@@H]2[C@H](COc3ccc(NC(=O)Cc4ccccc4)cc3C(=O)N2C)O1	6	0	-2	nt	0
O=C(Nc1ccccc1)N1CCCCN2[C@H](CO)[C@H](c3ccc(C#Cc4cccnc4)cc3)[C@@H]2C1	4	-12	-6	nt	-1
COCCNC(=O)C[C@@H]1CC[C@H]2[C@@H](COC[C@H](O)CN2S(=O)(=O)c2ccccc2C)O1	-7	19	-2	nt	-50
CCC(=O)N1CCC1(C)C(=O)Nc1ccc2c(c1)CCN2C(C)=O (centres undefined)	4	-4	0	1	49*
CCC(=O)NC(c1ccc(OC)cc1)c1c(O)ccc2ccccc12 (centres undefined)	6	-8	-3	16	-1
COc1ccc(S(=O)(=O)Nc2ccc3c(c2)n(C)c(=O)n3C)cc1OC	-13	-4	8	?	-1
CC(C)NC(=O)Nc1ccc2c(c1)C(=O)N([C@@H](C)CO)C[C@H](C)[C@@H](CN(C)C(=O)Nc1ccc3c(c1)OCO3)OCCCC[C@H](C)O2	3	-13	2	nt	2
COc1ccc(OC)c(S(=O)(=O)NCC(c2cccs2)N2CCc3ccccc3C2)c1 (centres undefined)	6	-3	-1	-2	72*
O=C1NC(=S)NC1=Cc1ccco1	-10	-85	-1	2	44*
O=c1[nH]c(=O)n(C2OC(CO)C(O)C2O)cc1F (centres undefined)	nt	nt	nt	1	nt
Cc1ccc(S(=O)(=O)N(C)C[C@@H]2Oc3ccc(NC(=O)C4CCCCC4)cc3C(=O)N([C@@H](C)CO)C[C@@H]2C)cc1	-7	-2	-13	nt	-1
CN1c2ccc(Br)cc2[C@H]2[C@H](CCN2C(=O)C2CCOCC2)[C@@H]1CO	-5	-23	-1	nt	7
CCN(CC)c1ccc(NC(=O)Nc2ccc(C(C)=O)cc2)cc1	14	nt	nt	1	nt
COc1ccc2c(c1OC)C[N+]1([O-])CCc3cc4c(cc3C1C2)OCO4 (centres undefined)	5	-31	-2	1	-1
Cc1ccccc1C(=O)NCCn1cc(SCC(=O)NCC2CCCO2)c2ccccc21 (centres undefined)	11	3	0	-4	41*
CCCn1c(=O)c2ccccc2n2c(SCCNCCO)nnc12	8	16	27*	-1	-190
CCCN1C(=O)/C(=C/c2nc3ccccc3c(=O)[nH]2)c2ccccc21	nt	7	1	6	2
CN(C)c1ccc(C(c2ccc(N(C)C)cc2)c2ccc([N+](=O)[O-])cc2)cc1	-1	6	27*	-6	2
CC1CCC2(CC1)NC(=O)N(CC(=O)Nc1sc3c(c1C(N)=O)CCC3)C2=O (centres undefined)	nt	-69	-1	14	42*
CNC[C@H]1Oc2ncc(C#Cc3cccc(OC)c3)cc2C(=O)N([C@H](C)CO)C[C@H]1C	-1	-32	4	nt	-1
Cc1nn(Cc2c(Cl)cccc2Cl)c(C)c1NC(=O)c1cc(C(C)C)on1	4	-3	-3	64*	-2
Cc1noc(C)c1NC(=O)Nc1ccc2c(c1)C(=O)N([C@H](C)CO)C[C@@H](C)[C@H](CN(C)Cc1ccc3c(c1)OCO3)O2	10	-7	-1	nt	1
SMILES	RAD54 inh	RAD52 inh	AF4-AF9 inh	N-glyco inh	CASP6 VEID inh
CC(C)Nc1ccc(C(CC(N)=O)NC(=O)c2ccc(Br)cc2)cc1[N+](=O)[O-] (centres undefined)	-1	27	-11	49*	-1
COc1ccc(-c2csc(=Nc3ccccc3)n2CCO)cc1	2	4	38*	-4	2
C[C@@H]1CN([C@H](C)CO)C(=O)c2c(c3ccccc3n2C)-c2ccccc2CO[C@@H]1CN(C)C(=O)Nc1ccnc(N2CCOCC2)c1	nt	-3	6	nt	-1
O=C(N/N=C\c1ccc(CNS(=O)(=O)c2ccc(Cl)cc2)o1)C(=O)Nc1ccc(Oc2ccccc2)cc1	nt	nt	nt	52*	nt
O=C1CCCC(O)=C1N=Nc1ccc(C(=O)O)cc1	10	-16	-1	-1	38*
COc1ccc(-c2cc(C(=O)NC(Cc3cc4ccccc4[nH]3)C(=O)O)c(C)o2)cc1OC (centres undefined)	nt	-9	-1	0	48*
